According to ChEMBL document CHEMBL3988442, “University of Dundee, Small-Polar-MMV Screening Library” (2021):
For some of these results: Measured potencies and affinities stand elsewhere.

Tests used:
Parameters in all cases: scale not given: direction of the effect not stated beside the values
[1] = target: Protein translocase subunit SecA (Escherichia coli (strain K12)) (UniProt P10408); experiment: Assay to Identify E. coli SecA ATPase Inhibitors; assay type: functional; details: 30 µM
[2] = target: T1, Ubiquitin-activating enzyme e1, putative (Leishmania donovani (strain BPK282A1)) (UniProt E9BSI1); experiment: Leishmania donovani Ubiquitin Activating Enzyme (LdE1); assay type: functional; details: 30 µM
T1 sequence (whole entry): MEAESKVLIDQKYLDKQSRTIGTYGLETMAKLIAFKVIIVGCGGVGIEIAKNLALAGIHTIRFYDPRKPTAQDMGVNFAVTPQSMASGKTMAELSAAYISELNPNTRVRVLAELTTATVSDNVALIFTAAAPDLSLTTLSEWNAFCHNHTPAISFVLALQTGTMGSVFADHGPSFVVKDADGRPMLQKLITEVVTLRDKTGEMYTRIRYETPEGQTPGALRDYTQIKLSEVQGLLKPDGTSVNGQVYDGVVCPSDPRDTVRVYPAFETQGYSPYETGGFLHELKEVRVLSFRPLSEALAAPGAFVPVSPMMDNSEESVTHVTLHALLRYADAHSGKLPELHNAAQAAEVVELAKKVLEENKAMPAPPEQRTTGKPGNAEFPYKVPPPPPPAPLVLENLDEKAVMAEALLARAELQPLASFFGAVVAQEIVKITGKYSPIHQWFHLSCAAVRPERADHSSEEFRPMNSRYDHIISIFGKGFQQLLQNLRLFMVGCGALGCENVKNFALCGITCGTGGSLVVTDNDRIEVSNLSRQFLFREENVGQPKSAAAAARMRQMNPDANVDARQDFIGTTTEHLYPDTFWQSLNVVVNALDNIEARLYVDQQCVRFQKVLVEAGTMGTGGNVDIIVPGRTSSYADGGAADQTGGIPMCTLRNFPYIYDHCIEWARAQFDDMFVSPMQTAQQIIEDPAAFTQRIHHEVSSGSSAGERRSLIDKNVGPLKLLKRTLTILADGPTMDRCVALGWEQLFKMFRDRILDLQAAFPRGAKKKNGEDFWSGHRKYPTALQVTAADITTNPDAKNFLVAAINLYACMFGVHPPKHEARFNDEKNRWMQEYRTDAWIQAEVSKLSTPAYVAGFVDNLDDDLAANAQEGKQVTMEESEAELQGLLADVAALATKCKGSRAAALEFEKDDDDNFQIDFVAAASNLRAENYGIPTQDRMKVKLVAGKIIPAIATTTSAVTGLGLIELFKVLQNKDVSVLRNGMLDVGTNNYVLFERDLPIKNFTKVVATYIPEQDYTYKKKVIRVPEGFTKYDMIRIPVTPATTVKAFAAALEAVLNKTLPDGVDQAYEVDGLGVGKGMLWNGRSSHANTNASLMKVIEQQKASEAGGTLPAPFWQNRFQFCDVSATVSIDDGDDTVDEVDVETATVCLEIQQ

[3] = target: AMP-activated protein kinase, AMPK (Homo sapiens) (UniProt P54646+O43741+P54619+Q9UGJ0+Q9Y478+Q13131+Q9UGI9); experiment: AMP-dependent Kinase enzyme assay. An in vitro enzyme assay that detects ADP turnover that is directly proportional to AMPK activity. This uses naive AMPK that is activated during the assay with MK-8722; assay type: functional; details: 30 µM
[4] = target: Sialic acid-binding Ig-like lectin 9 (Homo sapiens) (UniProt Q9Y336); experiment: Hs-Siglec9 ALPHAscreen SOP 20170721; details: 10 µM
Sequence of Sialic acid-binding Ig-like lectin 9 (Homo sapiens) (Q9Y336 whole entry): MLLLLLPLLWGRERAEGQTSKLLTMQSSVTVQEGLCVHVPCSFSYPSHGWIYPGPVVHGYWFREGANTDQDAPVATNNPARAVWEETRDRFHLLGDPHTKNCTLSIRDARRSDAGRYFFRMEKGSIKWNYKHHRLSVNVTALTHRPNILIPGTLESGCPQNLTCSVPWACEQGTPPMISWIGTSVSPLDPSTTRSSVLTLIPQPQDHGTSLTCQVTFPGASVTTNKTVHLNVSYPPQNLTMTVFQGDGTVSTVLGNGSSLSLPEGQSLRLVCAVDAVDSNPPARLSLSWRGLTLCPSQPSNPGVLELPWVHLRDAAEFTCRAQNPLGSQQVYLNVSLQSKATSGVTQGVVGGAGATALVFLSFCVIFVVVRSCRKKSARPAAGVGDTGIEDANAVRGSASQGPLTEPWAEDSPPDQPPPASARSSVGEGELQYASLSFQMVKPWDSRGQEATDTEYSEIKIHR

Trypanosoma cruzi = experiment: Trypanosoma cruzi phosphomannomutase and mannose-1-phosphate guanylyltransferase assay; assay type: functional; details: 10 µM
[5] = target: T2, Arginase-2, mitochondrial (Homo sapiens) (UniProt P78540); experiment: in vitro enzyme assay to detect the production of urea directly proportional to the activity of Arginase II; assay type: functional; details: 33.3 µM; note: in the data most compounds retested in dose-response had high values
T2 sequence (whole entry): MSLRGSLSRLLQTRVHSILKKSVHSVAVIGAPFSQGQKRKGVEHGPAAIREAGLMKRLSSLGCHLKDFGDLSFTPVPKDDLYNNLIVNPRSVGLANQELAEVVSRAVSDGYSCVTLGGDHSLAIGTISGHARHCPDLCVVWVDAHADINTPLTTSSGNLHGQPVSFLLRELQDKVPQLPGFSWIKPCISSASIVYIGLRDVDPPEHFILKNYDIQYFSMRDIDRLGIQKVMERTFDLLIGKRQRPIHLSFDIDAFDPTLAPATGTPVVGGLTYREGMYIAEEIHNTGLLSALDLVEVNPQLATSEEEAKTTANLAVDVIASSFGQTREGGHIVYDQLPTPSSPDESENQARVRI

[6] = target: T3, Proteasome subunit beta (Trypanosoma cruzi) (UniProt O96673); experiment: Trypanosoma cruzi proteasome chymotrypsin-like activity (TcProtChymo) assay.; note: in the data most compounds retested in dose-response had high values; assay type: functional; details: 9.37 µM
T3 sequence (whole entry): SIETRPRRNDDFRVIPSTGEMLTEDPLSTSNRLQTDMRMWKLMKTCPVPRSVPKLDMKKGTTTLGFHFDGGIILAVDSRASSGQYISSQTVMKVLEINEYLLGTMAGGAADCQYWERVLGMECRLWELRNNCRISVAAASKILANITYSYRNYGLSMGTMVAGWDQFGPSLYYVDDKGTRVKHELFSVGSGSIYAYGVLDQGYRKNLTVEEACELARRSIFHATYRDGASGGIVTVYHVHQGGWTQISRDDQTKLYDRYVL

Homo sapiens = species: Homo sapiens; experiment: To identify inhibition of the IFN signalling (Jak-Stat) pathway via expression of an eGFP reporter gene under the control of an IFN-stimulated response element (ISRE) containing MxA promoter.; assay type: functional; details: 30 µM
[7] = target: T4, Tyrosyl-tRNA synthetase, putative (Trypanosoma cruzi (strain CL Brener)) (UniProt Q4DSP6); experiment: Trypanosoma cruzi tyrosyl tRNA synthetase (TcYRS) _High Tyrosine SOP; assay type: functional; details: 30 µM; note: in the data most compounds retested in dose-response had high values
T4 sequence (whole entry): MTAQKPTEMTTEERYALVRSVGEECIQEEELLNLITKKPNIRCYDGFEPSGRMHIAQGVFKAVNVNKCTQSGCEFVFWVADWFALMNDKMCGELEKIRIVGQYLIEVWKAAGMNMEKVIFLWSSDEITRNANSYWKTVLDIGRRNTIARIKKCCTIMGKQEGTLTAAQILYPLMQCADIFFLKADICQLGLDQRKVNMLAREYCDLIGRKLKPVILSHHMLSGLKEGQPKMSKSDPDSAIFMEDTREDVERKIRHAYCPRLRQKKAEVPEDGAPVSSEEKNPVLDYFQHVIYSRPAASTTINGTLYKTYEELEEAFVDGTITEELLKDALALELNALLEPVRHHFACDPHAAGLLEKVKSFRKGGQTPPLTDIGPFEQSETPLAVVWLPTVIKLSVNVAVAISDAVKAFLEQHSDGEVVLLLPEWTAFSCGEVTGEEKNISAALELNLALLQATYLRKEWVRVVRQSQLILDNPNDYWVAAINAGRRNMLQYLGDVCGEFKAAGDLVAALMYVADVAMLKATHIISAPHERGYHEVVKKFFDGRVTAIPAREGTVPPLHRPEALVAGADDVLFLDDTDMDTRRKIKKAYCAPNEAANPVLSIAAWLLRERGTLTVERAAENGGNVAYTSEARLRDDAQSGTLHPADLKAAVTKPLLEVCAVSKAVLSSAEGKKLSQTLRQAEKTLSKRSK

[8] = target: T4, Tyrosyl-tRNA synthetase, putative (Trypanosoma cruzi (strain CL Brener)); experiment: Trypanosoma cruzi tyrosyl tRNA synthetase (TcYRS) SOP; assay type: functional; details: 30 µM
[9] = target: Chromo domain-containing protein 1 (Saccharomyces cerevisiae (strain ATCC 204508 / S288c) (Baker's yeast)) (UniProt P32657); experiment: ScCHD-1 Enzyme Inhibition Assay; assay type: functional; details: 30 µM; note: in the data most compounds retested in dose-response had high values
Sequence of Chromo domain-containing protein 1 (Saccharomyces cerevisiae (strain ATCC 204508 / S288c) (Baker's yeast)) (P32657 whole entry, the tested form may be a part): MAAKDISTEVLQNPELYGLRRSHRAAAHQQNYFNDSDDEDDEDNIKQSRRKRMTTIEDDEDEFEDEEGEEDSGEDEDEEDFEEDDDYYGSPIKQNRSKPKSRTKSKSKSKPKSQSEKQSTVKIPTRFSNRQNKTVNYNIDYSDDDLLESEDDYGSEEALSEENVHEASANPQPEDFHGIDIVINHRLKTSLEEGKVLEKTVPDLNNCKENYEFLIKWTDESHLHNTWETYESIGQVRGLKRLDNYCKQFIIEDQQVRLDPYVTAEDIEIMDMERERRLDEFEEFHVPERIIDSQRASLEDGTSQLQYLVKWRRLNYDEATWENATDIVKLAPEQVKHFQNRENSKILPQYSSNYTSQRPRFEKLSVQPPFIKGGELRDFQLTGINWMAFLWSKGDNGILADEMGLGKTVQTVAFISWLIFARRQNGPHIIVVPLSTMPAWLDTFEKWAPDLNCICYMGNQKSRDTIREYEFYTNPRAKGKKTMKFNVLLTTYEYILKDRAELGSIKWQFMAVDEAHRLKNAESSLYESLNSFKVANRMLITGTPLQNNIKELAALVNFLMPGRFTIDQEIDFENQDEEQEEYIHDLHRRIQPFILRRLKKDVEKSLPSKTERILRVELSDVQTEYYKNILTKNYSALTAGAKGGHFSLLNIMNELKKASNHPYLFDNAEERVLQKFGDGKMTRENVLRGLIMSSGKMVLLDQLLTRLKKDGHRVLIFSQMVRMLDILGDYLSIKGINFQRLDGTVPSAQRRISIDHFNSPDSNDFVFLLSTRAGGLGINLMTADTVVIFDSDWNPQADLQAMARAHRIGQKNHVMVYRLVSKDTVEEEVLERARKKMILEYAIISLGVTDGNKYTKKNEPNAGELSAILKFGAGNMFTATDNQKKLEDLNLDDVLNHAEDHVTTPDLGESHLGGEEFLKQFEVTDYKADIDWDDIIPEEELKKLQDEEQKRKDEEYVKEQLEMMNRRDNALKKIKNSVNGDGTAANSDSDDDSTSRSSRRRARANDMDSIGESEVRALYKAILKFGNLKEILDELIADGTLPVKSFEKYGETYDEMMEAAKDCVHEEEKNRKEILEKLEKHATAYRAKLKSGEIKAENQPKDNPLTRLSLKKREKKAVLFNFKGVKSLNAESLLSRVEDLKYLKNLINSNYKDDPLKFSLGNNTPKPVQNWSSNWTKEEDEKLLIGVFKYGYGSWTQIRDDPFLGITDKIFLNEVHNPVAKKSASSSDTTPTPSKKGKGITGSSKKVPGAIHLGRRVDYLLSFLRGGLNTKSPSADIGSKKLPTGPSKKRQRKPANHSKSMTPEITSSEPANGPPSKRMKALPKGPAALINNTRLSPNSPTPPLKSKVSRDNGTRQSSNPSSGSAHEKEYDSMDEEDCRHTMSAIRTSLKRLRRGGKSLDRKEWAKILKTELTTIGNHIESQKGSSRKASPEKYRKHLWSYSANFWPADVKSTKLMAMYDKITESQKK

Sequence of Protein translocase subunit SecA (Escherichia coli (strain K12)) (P10408 whole entry): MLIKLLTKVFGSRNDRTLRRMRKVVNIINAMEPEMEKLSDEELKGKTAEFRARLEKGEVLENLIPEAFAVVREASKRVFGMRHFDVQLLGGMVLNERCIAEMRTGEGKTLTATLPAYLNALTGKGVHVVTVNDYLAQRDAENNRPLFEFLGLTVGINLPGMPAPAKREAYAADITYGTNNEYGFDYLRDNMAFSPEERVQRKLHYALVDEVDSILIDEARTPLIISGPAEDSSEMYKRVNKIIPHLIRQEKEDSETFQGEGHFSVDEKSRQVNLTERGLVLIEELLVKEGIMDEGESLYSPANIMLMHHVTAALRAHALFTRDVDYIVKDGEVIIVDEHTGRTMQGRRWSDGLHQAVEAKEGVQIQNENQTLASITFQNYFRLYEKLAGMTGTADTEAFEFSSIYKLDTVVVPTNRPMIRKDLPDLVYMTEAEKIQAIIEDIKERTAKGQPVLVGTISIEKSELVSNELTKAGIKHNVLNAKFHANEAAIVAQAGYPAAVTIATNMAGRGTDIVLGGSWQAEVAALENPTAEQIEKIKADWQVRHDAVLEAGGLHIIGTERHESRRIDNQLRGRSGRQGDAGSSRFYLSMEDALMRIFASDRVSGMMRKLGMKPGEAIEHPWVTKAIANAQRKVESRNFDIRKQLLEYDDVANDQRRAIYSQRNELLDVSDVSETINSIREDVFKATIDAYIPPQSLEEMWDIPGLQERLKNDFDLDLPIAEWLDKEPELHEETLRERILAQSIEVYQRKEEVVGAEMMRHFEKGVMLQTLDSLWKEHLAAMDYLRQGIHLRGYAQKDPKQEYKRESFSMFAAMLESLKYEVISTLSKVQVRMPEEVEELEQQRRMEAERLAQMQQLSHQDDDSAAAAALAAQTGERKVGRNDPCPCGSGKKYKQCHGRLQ

Row | Compound | Percent Effect [1] | Percent Effect [2] | Percent Effect [3] | Percent Effect [4] | Percent Effect (Trypanosoma cruzi) | Percent Effect [5] | Percent Effect [6] | Percent Effect (Homo sapiens) | Percent Effect [7] | Percent Effect [8] | Percent Effect [9]
1 | COc1ccccc1CC(=O)N1CCC(NCc2c[nH]nc2C)CC1 | -1.53% | 13.5% | -1.94% | -8.2% | -1.02% | 0.924% | 3.95% | 2.04% | 7.92% | 23.2% | -6.91%
2 | Cc1ccc(NC2CCN(C(=O)COCC(F)(F)F)CC2)nn1 | -6.28% | 6.33% | -2.75% | 3.15% | -1.95% | -2.37% | 10.1% | 12.1% | 2.08% | 2.53% | 3.78%
3 | CCN1C[C@H]2CCN(C(C)=O)CC[C@H]2S1(=O)=O | -0.139% | 9.33% | -6.04% | -0.534% | -5.7% | -5.81% | 19.6% | 1.4% | 0% | 5.13% | -7.45%
4 | CC(C)NC(=O)[C@@H]1C[C@H](N)CN1C(=O)c1cc2c([nH]c1=O)CCCC2 | -2.48% | 6.94% | -2.43% | -9.13% | -1.46% | 1.77% | 17.7% | 3.48% | 4.21% | 7.69% | -3.08%
5 | CNS(=O)(=O)c1cccc(CNC(=O)c2c(C)nn(C)c2C)c1 | -5.54% | 11.4% | -3.57% | -3.8% | -2.15% | 1.07% | 9.78% | 30.5% | -1.04% | 2.53% | -12.7%
6 | c1cnc(N2CCOC3(CCN(CC4CCCCC4)CC3)C2)nc1 | 0.617% | 13.3% | 14.1% | -0.802% | -5.12% | -2.1% | 14.7% | 10.1% | 5.32% | 11.5% | -3.47%
7 | Cc1ccc(N2CC[C@H](OCC3CC3)[C@@H]2Cc2cnn(C)c2)nn1 | -4.88% | 5.41% | -7.52% | -0.711% | -0.195% | 0.833% | 15.1% | 8.56% | 7.92% | 8.54% | 0.632%
8 | c1cncc(OCC2CN(Cc3ccco3)Cc3nccn3C2)c1 (stereo unspecified) | -1.62% | 21.9% | -8.03% | 11.2% | 4.17% | 0% | 16% | 6.3% | 10.4% | 23.5% | -9.31%
9 | CC(C)OCC(=O)N1CCCN(Cc2ccc(C#N)cc2)CC1 | -2.63% | 13.2% | 4.09% | 11.3% | 0.94% | 2.68% | 10.2% | -2.84% | 8.33% | 17.1% | -8.3%
10 | CN1CCN(C(=O)c2cnc3c(cnn3C3CCCC3)c2)CC1 | -5.03% | 12.7% | -2.67% | -0.596% | 8.78% | 5.7% | 1.72% | -7.07% | 5.42% | 16.5% | -5.9%
11 | CCN(CC1CCOC1)C(=O)c1cccnc1N1CCOCC1 (stereo unspecified) | -2.22% | 5.26% | -1.45% | 12.7% | 6.07% | -1.8% | -1.95% | -1.93% | 4.43% | 6.17% | 2.96%
